# This is a sample that favours compounds with a hit; in the whole collection about 3.5% have one here.
# NS1 function inh = qHTS Assay for Inhibitors of Influenza NS1 Protein Function. Potency, µM (doses to about 46.1 µM), for inactives: at the top dose activity, positive = more growth. actives 0.4% (n = 270,000). AID 2326, 2010; calls by dose curve; note: actives are rising curves; nearly all actives have a fitted effect of over 50% in size
#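 A cell-based growth assay was used: compounds that relieve NS1-induced slow growth of budding yeast raise OD600. Assay medium was yeast nitrogen base with ammonium sulphate and -URA supplement, pH 6.0, with 2% galactose.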
# LmPK inhibitor = qHTS Assay for Inhibitors of Leishmania Mexicana Pyruvate Kinase (LmPK); Q27686; purified LmPK, Kinase-Glo ATP luminescence, 1 h; Potency, µM (top dose mostly 57.5 µM), inactives show at the highest dose activity change, negative = inhibition, hits mostly inhibitors; actives 0.37% (n = 290,000); AID 1721, 2009; note: % is set by controls: 0 for no effect and ±100 for the full control effect
#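 Screened at intermediate enzyme activity to detect both inhibitors and activators: LmPK at 0.1 nM, with a 0.5 nM enzyme column as activation reference. PEP 0.5 mM, ADP 0.1 mM; ATP detected by luminescence after 1 h.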
# Giardia FBPA inh = qHTS Assay for Inhibitors of Fructose-1,6-bisphosphate Aldolase from Giardia Lamblia; purified Giardia FBPA; AID 2451, 2010; Potency, µM (titrated, usually from 59.6 µM), inactives show at the top dose activity, negative = inhibition, actives largely listed as inhibitors; actives 0.71% (n = 290,000); A8B2U2; note: % is set by controls: 0 for no effect and ±100 for the full control effect; nearly all actives have a fitted effect of over 55% in size
# Target sequence (A8B2U2 whole entry, looked up): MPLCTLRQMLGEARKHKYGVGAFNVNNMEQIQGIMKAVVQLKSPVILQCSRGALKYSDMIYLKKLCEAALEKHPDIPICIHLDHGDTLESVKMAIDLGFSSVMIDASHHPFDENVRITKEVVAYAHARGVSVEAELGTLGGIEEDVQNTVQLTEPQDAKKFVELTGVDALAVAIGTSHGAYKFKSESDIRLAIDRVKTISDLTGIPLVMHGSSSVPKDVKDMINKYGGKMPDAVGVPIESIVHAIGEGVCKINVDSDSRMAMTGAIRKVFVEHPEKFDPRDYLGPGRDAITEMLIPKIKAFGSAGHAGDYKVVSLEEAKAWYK
#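 Giardia FBPA (40 nM reagent) was preincubated 10 min at RT with compound (up to 57.5 uM final), then substrate plus GAPDH/TPI/NAD/arsenate coupling system with diaphorase/resazurin was added; resorufin fluorescence (525/598 nm) was read after 20 min.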
# Sm TGR inh = qHTS Assay for the Inhibitors of Schistosoma Mansoni Peroxiredoxins. Schistosoma mansoni thioredoxin glutathione reductase (TGR), Q962Y6. purified TGR, DTNB reduction, TNB absorbance 405 nm. Potency, µM (titrated, usually from 114 µM), for the others: top-dose activity change, negative = inhibition, actives largely listed as inhibitors. actives 3% (n = 360,000); note: % is set by controls: 0 for no effect and ±100 for the full control effect; nearly all actives have a fitted effect of over 60% in size
#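 First, TGR (20 nM dispensed) and NADPH were mixed with compound. Second, a 15 min room-temperature incubation followed. Third, further NADPH and then DTNB were added to start the reaction. Finally, TNB absorbance was monitored kinetically.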
# RE007 growth inh = qHTS Assay for Inhibitors of the HIV-1 protein Vpr; S. pombe RE007 Vpr strain, BacTiter-Glo ATP luminescence, 24 h; actives 0.21% (n = 360,000); Potency, µM (doses to about 92.2 µM), inactives show at the top dose activity change, negative = less growth, hits mostly inhibitors; AID 651644, 2012; active = well fitted falling curve with a large enough effect; inconclusive = small, poorly fitted or top-dose-only effect; inactive = no such curve, though single readings can be large or run the other way; note: % is set by controls: 0 for no effect and ±100 for the full control effect; nearly all actives have a fitted effect of over 50% in size
#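 Fission yeast RE007 carrying one integrated HIV-1 vpr copy, seeded at OD 0.01 in PMG+AL medium with 23 nL pinned compound. Grown 24 h at 30 degrees; viability read by BacTiter-Glo luminescence after 5 min.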
# TbPYK inhibitor = qHTS of Trypanosoma Brucei Inhibitors; AID 624173, 2012; actives 0.12% (n = 410,000); TbPYK enzyme, Kinase-Glo Plus ATP luminescence, 45 min; Potency, µM (series often up to 76.8 µM), for inactives: at the highest dose activity, negative = inhibition, usual class: inhibitors; pyruvate kinase (Trypanosoma brucei), Q57TT1; note: % is set by controls: 0 for no effect and ±100 for the full control effect; nearly all actives have a fitted effect of over 50% in size
#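 Readout: single end-point luminescence (Kinase-Glo Plus, 10 min). Reaction conditions were TbPYK/substrate plus 130 uM ADP, 45 min at RT, pH 7.2 TEA buffer. No-enzyme wells served as controls, and data were normalized before concentration-response fitting.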
# Active calls of the source: *; ? = inconclusive; · = not tested or not shown; [ ] = remark or other dose. Unless noted, calls come from the whole dose curve; as a rule, active = well fitted curve in the direction sought with a large enough effect; inconclusive = small, poorly fitted or top-dose-only effect, or another doubt; inactive = no such curve, though single readings can be large; an effect the other way counts as inactive or inconclusive. Potency is the fitted concentration of half-maximal effect.
SMILES,NS1 function inh,LmPK inhibitor,Giardia FBPA inh,Sm TGR inh,RE007 growth inh,TbPYK inhibitor
CC(=O)Nc1ccc(-c2nnc(SCC(=O)c3ccc4c(c3)Cc3ccccc3-4)n2C)cc1,-25%,3%,3%,-17%,-20%,-19%
CCC(=O)N1N=C(c2ccc(Cl)cc2)CC1c1ccco1 (stereo not drawn),-2%,2%,0%,-6%,-2%,-2%
Cc1cc(C)c2c(=O)n(CC(=O)Nc3cccc(Cl)c3C)sc2n1,-53%,?,-12%,-36%,?,?
Cc1ccc(C)c(N2CCN(C(=O)C3CCCN(S(=O)(=O)c4cccc5nsnc45)C3)CC2)c1 (stereo not drawn),·,·,·,-3%,·,5%
O=C(/C=C/Sc1ccccc1)c1ccc(Cl)cc1,-13%,-9%,1%,32µM*,?,4%
CC1=C(C#N)C(c2ccc(O)cc2)C2=C(CCCC2=O)N1 (stereo not drawn),2%,0%,2%,0%,-3%,-2%
CCc1cccc(NC(c2ccccc2)c2nnc(-c3ccccc3F)o2)c1 (stereo not drawn),·,·,·,2%,·,1%
O=C(/C=C/c1ccco1)NC(=S)Nc1ccc(N2CCOCC2)c(Cl)c1,10%,6%,-8%,40µM*,-5%,-1%
COCCn1c(N2CCN(c3ccccc3)CC2)nc2c1c(=O)n(C)c(=O)n2C,-3%,4%,1%,0%,1%,3%
O=C1CCC(C(=O)N2CCC(O)CC2)CN1CCc1ccc(Cl)cc1 (stereo not drawn),6%,-6%,·,-20%,-6%,0%
O=C(NCCCN1CCOCC1)c1sc2cc([N+](=O)[O-])ccc2c1Cl,·,-2%,2.5µM*,-20%,0%,?
O=[N+]([O-])CC(=Nc1ccc(Cl)cc1)N/N=C\c1oc(O)c2ccccc12,0%,-5%,-12%,13µM*,6%,1%
COc1ccnc(CSC(N)=Nc2ccc(F)cc2)c1,4%,0%,?,45µM*,?,?
Nc1ccc(/C=C/C(=O)c2ccco2)cc1,-5%,-22%,-9%,-25%,?,-4%
S=c1sc2ccccc2n1CCc1ccncc1,·,·,·,-14%,-7%,-8%
CC(=O)N1CCc2cc(C(=O)CN3CCN(c4cccc(Cl)c4)CC3)ccc21,-8%,5%,-12%,25µM*,1%,-6%
C=CC[n+]1ccc(/C=C2\C=Cc3cc(C)ccc3N2CC)c2ccccc21,·,?,?,15%,32µM*,-34%
Cc1ccc(-n2nc(C)c3c2OC(N)=C(C#N)C3c2ccc(C)o2)cc1 (stereo not drawn),-2%,-5%,?,22µM*,7%,-7%
COc1ccc(Br)cc1Cn1nnc(C(=O)Nc2ccc(C)cc2C)c1N,·,·,·,0%,·,1%
Cc1ccc(/C(O)=C2/C(=O)C(=O)N(CCN3CCOCC3)C2c2cccnc2)cc1 (stereo not drawn),11%,-3%,-4%,-19%,-7%,-10%
CC(C)N(Cc1ccccc1)c1ncnc2c1nnn2C,·,·,·,0%,·,2%
c1ccc(-c2onc(-c3ccco3)c2-c2ccc3c(c2)OCO3)cc1,-6%,0%,-8%,50µM*,14%,4%
COc1ccc2c(c1)O[C@@H](c1cccc(C(F)(F)F)c1)[C@H](OC(=O)NS(=O)(=O)c1ccc(F)cc1)C2=O,·,·,-1%,·,·,·
COc1ccc(S(=O)(=O)n2nc(OC(=O)c3ccncc3)cc2N)cc1,-3%,-2%,1%,5µM*,10%,-5%
O=[N+]([O-])c1ccc(N=Cc2ccc(Br)c([N+](=O)[O-])c2)cc1,-25%,1%,-12%,32µM*,-18%,1%
SMILES,NS1 function inh,LmPK inhibitor,Giardia FBPA inh,Sm TGR inh,RE007 growth inh,TbPYK inhibitor
CC(=O)N=Cc1c(C)c(C#N)c(=O)n(C)c1O,·,1%,8.9µM*,-21%,-3%,1%
O=c1cc(-c2ccc(O)cc2)oc2c1ccc1ccccc12,·,·,·,-4%,3%,4%
Cc1noc(/C=C/c2ccco2)c1S(=O)(=O)N1CCC(C(=O)N2CCc3ccccc3C2)CC1,9%,4%,-4%,11µM*,-5%,-3%
C=CCN1C(=O)NC(=O)/C(=C/C=C/c2ccccc2)C1=O,·,-4%,-10%,10µM*,23%,-23%
CN(C)C(=O)CSc1nnc(-c2ccco2)n1-c1ccccc1,·,·,·,·,7%,0%
CCc1ccc(Cn2nnc(C(=O)Nc3ccc(C)cc3)c2N)cc1,·,·,·,20%,·,-18%
COc1ccc(/C=C2\C(=O)NC(=S)N(C)C2=O)cc1C,7%,10%,?,7.1µM*,24%,?
Cc1cc(=O)n(CCO)c(O)c1C#N,-4%,-8%,?,-35%,9%,-7%
CCC(C)NC(=O)c1cn(CC)c2ccc(S(=O)(=O)N3CCc4ccccc4C3)cc2c1=O (stereo not drawn),·,·,·,4%,·,6%
COc1ccc(NC(=O)C(NS(=O)(=O)c2cccc3nsnc23)C(C)C)cc1OC (stereo not drawn),·,·,·,2%,·,1%
CC(=O)c1ccc(NC(=O)c2ccc3nc(-c4ccco4)c(-c4ccco4)nc3c2)cc1,5%,0%,?,0.79µM*,-4%,?
COc1ccc(Cl)c(Cn2c(NCc3ccco3)nc3c2c(=O)n(C)c(=O)n3C)c1,0%,3%,?,50µM*,12%,-1%
COc1cccc(/C=N/NC(=O)c2ccoc2C)c1,-9%,13µM*,-5%,-6%,-11%,-10%
CC(C)c1ccc(CN(Cc2ccco2)c2cnc(S(C)(=O)=O)nc2C(=O)Nc2ccc(F)cc2)cc1,·,·,·,-4%,·,0%
CCOc1ccc(N2C(=O)CC(N3CCC(O)(c4ccc(Br)cc4)CC3)C2=O)cc1 (stereo not drawn),-245%,5%,0%,0%,35µM*,2%
Cc1ccc(-n2c(C)cc(/C=C3/C(=O)NC(=O)N(Cc4ccco4)C3=O)c2C)cc1,27%,0%,1%,-33%,4%,2%
Cc1cc(C)cc(NC(=O)CSc2nc3c(oc4ccccc43)c(=O)n2-c2ccccc2F)c1,·,·,·,1%,·,2%
CCCOc1ccc(N2C(=O)C3ON(c4ccccc4)C(CCC)C3C2=O)cc1 (stereo not drawn),16%,3%,0%,22µM*,?,-11%
